This is an account of results in PubChem BioAssay (NCATS).

Where “and” joins values, the source holds several entries; their conditions need not be identical. Equal entries are not always repeated. Inconclusive results are not listed. Calls of active or inactive are those of the source. Unless noted, calls follow the shape of the dose curve; as a rule, active = well fitted curve in the direction sought with a large enough effect; inconclusive = small, poorly fitted or top-dose-only effect, or another doubt; inactive = no such curve, though single readings can be large; an effect the other way counts as inactive or inconclusive.

Assay [1] is described as follows: Cell Viability - LYMP2-024 (AID 988).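 Also: plate controls were DMSO only for no effect and 92 µM tetraoctylammonium bromide for full effect; nearly all actives have a fitted effect of over 60% in size.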 The method, boiled down: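 Human lymphoblastoid cells (2500/well) in complete medium were preincubated 5 hr at 37 C, then exposed to compounds for 24 hr at 37 C. Intracellular ATP was read by CellTiter-Glo luminescence; AC50 from Hill-equation fits of concentration-response data.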
A short description of assay [2]: Cell Viability - LYMP2-026 (AID 989). Also: % is scaled to controls: 0 for no effect and ±100 for the full control effect; nearly all actives have a fitted effect of over 50% in size. The method, boiled down: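 Human lymphoblastoid cells (2500/well) in complete medium were preincubated 5 hr at 37 C, then exposed to compounds for 24 hr at 37 C. Cellular ATP was read by CellTiter-Glo luminescence; AC50 from Hill-equation fits of concentration-response data.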
Assay [3] concerns the target Alpha-galactosidase A (Homo sapiens) (UniProt P06280). As to the kind of experiment: Counterscreen for Glucocerebrosidase Inhibitors: qHTS Assay for Human alpha-Galactosidase at pH 4.5 (AID 992). Also: 0% is about no effect. The method in brief:
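Read-out is 4-methylumbelliferone fluorescence (365 nm excitation, 440 nm emission) after a pH 10 NaOH/glycine stop. Reactions held 2 nM enzyme and 80 uM substrate at pH 4.5 for 20 min at room temperature.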
In general terms: A counterscreen serves to expose hits that act by an unwanted route or on another target.

Assay [4] can be described thus: Cell Viability - LYMP1-002 - Assay at 24 hr (AID 993). Also: % is scaled to controls: 0 for no effect and ±100 for the full control effect. The method in brief:
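Human lymphoblastoid LYMP1-002 cells, 2500/well in complete medium, were treated with compounds for 24 h at 37 C; intracellular ATP was read by CellTiter-Glo luminescence. AC50 values came from Hill-equation fits of qHTS concentration-response data.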

A short description of assay [5]: Cell Viability - LYMP1-002 - Assay at 40 hr (AID 994).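 Also: 0% = DMSO only and full inhibition = 92 µM tetraoctylammonium bromide; nearly all actives have a fitted effect of over 60% in size.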 The method in brief: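 Human lymphoblastoid cells, 2500/well in complete medium, were preincubated 5 hr at 37 C, then exposed to compounds for 40 hr at 37 C. Intracellular ATP was read by CellTiter-Glo luminescence after 30 min at room temperature; AC50 from Hill-equation fits.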
Assay [6] concerns the target alpha-glucosidase (Oryza sativa, rice) (UniProt Q653V4). As to the kind of experiment: Counterscreen for Glucocerebrosidase Inhibitors: qHTS Assay for Rice alpha-Glucosidase at pH 5.0 (AID 997).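 Also: 0% = full activity with enzyme and -100% = basal without enzyme.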 The method in brief:
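Rice alpha-glucosidase (4 nM final) with 400 uM 4-methylumbelliferyl-alpha-D-glucopyranoside in citrate buffer pH 5.0, 20 min at room temperature, stopped at pH 10; fluorescence 365/440 nm, compounds 0.7 nM–77 uM, AC50 from Hill fits.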

Assay [7] concerns the target Alpha-galactosidase (Coffea arabica) (UniProt Q42656). The assay can be described thus: Counterscreen for Glucocerebrosidase Inhibitors: qHTS Assay for Coffee Bean alpha-Galactosidase at pH 5.9 (AID 998).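 Also: plate controls were uninhibited enzyme for no effect and no-enzyme basal signal for full effect.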 The method, boiled down: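 Green coffee bean enzyme (2 nM final) was incubated with compounds (0.7 nM–77 uM) and 4-methylumbelliferyl alpha-D-galactopyranoside (80 uM) in citrate buffer pH 5.9, 20 min at room temperature. High-pH stop; fluorescence 365/440 nm; AC50 from Hill fits.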

Assay [8] is described as follows: qHTS Assay for Lipid Storage Modulators (AID 1519; calls by dose curve; as to activity change, negative = inhibition: % is scaled to controls: 0 for no effect and ±100 for the full control effect). The settings on record: Drosophila S3 cells, BODIPY lipid droplet/cell ratio, laser cytometry, cells loaded with oleic acid. The method, boiled down: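 Cells seeded at 5,000 per well were treated with compounds over a concentration series and loaded with oleic acid (400 uM, as added). Lipid droplet fluorescence (488 nm excitation, 500-530 nm channel) was read by laser-scanning cytometry and normalized to 20 uM Triacsin C.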
(In qHTS, concentration-response curves come from the screen itself.)

Assay [9] has as its target DNA repair nuclease/redox regulator APEX1 (Homo sapiens) (UniProt P27695). As to the kind of experiment: qHTS Validation Assay for Inhibitors of the Human Apurinic/apyrimidinic Endonuclease 1 (APE1) (AID 1705; also: potency is read from the fitted curve at half-maximal effect;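 as to activity change, negative = inhibition: TAMRA fluorescence gain over two minutes as APE1 cuts a quenched THF abasic duplex; % is scaled to controls: 0 for no effect and ±100 for the full control effect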). The method, boiled down:
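Substrate: 50 nM final fluorophore/quencher THF-abasic duplex. Enzyme preincubated with compounds 15 min, RT. Progress derived from fluorescence difference, third minus first kinetic read.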

The nature of assay [10]: Counterscreen for APE1 Inhibitors: Fluorescent Dye Displacement Validation Assay (AID 1707).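 Also: plate controls were ThO with dsDNA and no compound for no effect and ThO without dsDNA for full effect.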 The method, boiled down: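 ThO 250 nM + dsDNA 50 nM (THF abasic site, 5'-TAMRA), Tris-HCl pH7.5/50mM NaCl/2 mM MgCl2/0.01% Tween-20; compounds pin-transferred; ex 480/em 540 nm endpoint. Neutral = no compound; no-DNA ThO wells = negative control.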
The target of assay [11] is Endonuclease 4 (Escherichia coli (strain K12)) (UniProt P0A6C1). As to the kind of experiment: Counterscreen for APE1 Inhibitors: qHTS Validation Assay for Inhibitors of Endonuclease IV (AID 1708). Also: % is scaled to controls: 0 for no effect and ±100 for the full control effect. The method in brief:
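2 nM enzyme was preincubated with compounds for 15 min at room temperature in 50 mM Tris-HCl pH 7.5, 50 mM NaCl, 2 mM MgCl2, 1 mM DTT, 0.01% Tween-20. 50 nM THF-abasic TAMRA/BHQ-2 duplex substrate started the reaction.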

Assay [12] in a line: qHTS for differential inhibitors of proliferation of Plasmodium falciparum line 7G8 (AID 1815).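 Also: parasite growth measured after three days of incubation.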 Also: potency is read from the fitted curve at half-maximal effect.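 As to activity change, negative = inhibition: plate controls were vehicle wells for no effect and reference inhibitor wells for full effect.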
Assay [13] in a line: qHTS for differential inhibitors of proliferation of Plasmodium falciparum line GB4 (AID 1816).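 Also: parasite growth measured after 72 h incubation.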 Also: potency is read from the fitted curve at half-maximal effect.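 As to activity change, negative = inhibition: 0% = vehicle DMSO and -100% = reference inhibitor.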 The settings on record: Potency: Plasmodium falciparum GB4 proliferation inhibition.
Assay [14] is described as follows: qHTS for differential inhibitors of proliferation of Plasmodium falciparum line 3D7 (AID 1876).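 Also: parasite growth measured after three days of culture; 0% = vehicle wells and -100% = reference inhibitor wells.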
A short description of assay [15]: qHTS for differential inhibitors of proliferation of Plasmodium falciparum line D10 (AID 1877).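 Also: parasites grown with compound for 72 h before DNA staining; plate controls were vehicle wells for no effect and reference inhibitor wells for full effect.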
Assay [16] can be described thus: qHTS for differential inhibitors of proliferation of Plasmodium falciparum line Dd2 (AID 1882).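 Also: compound exposure of 72 h on infected erythrocytes; plate controls were DMSO vehicle for no effect and 0.29 µM artemisinin for full effect; nearly all actives have a fitted effect of over 65% in size.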 The settings on record: Potency: Plasmodium falciparum Dd2 proliferation inhibition. The method, boiled down:
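SYBR Green I DNA fluorescence read-out, ex 485/em 535 nm. Signals were normalized to 0.29 uM artemisinin and DMSO wells, then corrected using vehicle-only plates flanking each stack. Parasite growth ran 72 h in erythrocytes before lysis.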

Assay [17] can be described thus: qHTS for differential inhibitors of proliferation of Plasmodium falciparum line W2 (AID 1883).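 Also: parasites grown with compound for 72 h before lysis and staining; 0% = vehicle wells and -100% = control inhibitor wells.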 The settings on record: Potency: Plasmodium falciparum W2 proliferation inhibition.
A short description of assay [18]: qHTS for differential inhibitors of proliferation of Plasmodium falciparum line HB3 (AID 1886).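 Also: parasites grown with compound for 72 h before SYBR Green readout.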 Also: potency is read from the fitted curve at half-maximal effect.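 As to activity change, negative = inhibition: plate controls were vehicle for no effect and reference inhibitor for full effect.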 The settings on record: Potency: Plasmodium falciparum HB3 proliferation inhibition.
Assay [19] is described as follows: Validation of Assay for Modulators of Lamin A Splicing (AID 1459; active = well fitted curve in the direction sought with a large enough effect in the signal ratio; the % refers to the signal ratio;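 also: cells exposed to compound for two days before reading; 0% is about no effect; ratio rise marks activators and ratio drop marks inhibitors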). The method in brief: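 Dual-reporter HeLa S3 line (lamin A-EGFP minigene, DsRed2) treated with compounds 48 hrs, 0.5% DMSO final. Endpoint: EGFP/DsRed2 total intensity ratio from laser-scanning microplate cytometry.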
Assay [20] in a line: qHTS Assay for Modulators of Human Peripheral Myelin Protein 22 (PMP22) Expression/Activity (AID 1967; active = well fitted curve in the direction sought with a large enough effect in the signal ratio; the % refers to the signal ratio;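 also: 0% = untreated cells and 100% end not stated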). The method, boiled down: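 Engineered MSC80 cells, Pmp22-promoter green and EF-alpha red luciferase reporters; 24h compound treatment at 37 °C. Concentration-response fits on green, red and ratio signals, each overlap-corrected, with %Activity normalized to untreated wells.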

[21] abbreviates: measured here: cell count channel max response.
[22] abbreviates: measured here: lipid channel max response.

Sequence of Alpha-galactosidase A (Homo sapiens) (P06280 whole entry, looked up): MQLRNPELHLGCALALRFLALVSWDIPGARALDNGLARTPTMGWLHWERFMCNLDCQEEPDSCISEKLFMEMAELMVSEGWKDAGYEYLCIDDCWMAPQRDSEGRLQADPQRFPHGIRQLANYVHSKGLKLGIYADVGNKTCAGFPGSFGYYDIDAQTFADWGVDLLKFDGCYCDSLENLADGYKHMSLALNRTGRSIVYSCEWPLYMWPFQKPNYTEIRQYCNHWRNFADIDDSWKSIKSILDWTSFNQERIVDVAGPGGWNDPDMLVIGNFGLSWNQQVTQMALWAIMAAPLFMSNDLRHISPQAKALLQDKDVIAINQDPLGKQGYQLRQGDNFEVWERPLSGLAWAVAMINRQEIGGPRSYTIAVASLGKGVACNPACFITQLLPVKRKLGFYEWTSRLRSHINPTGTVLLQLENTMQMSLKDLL
Sequence of DNA repair nuclease/redox regulator APEX1 (Homo sapiens) (P27695 whole entry, looked up): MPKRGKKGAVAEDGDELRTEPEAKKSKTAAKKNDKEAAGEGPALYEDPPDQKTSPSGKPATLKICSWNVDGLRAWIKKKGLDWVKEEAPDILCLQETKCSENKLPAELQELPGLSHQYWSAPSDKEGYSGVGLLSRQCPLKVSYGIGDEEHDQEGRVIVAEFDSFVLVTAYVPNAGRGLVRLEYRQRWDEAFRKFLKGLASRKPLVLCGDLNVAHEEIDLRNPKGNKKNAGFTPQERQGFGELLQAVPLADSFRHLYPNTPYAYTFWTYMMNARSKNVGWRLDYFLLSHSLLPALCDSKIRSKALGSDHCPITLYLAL
Sequence of Alpha-galactosidase (Coffea arabica) (Q42656 whole entry, looked up): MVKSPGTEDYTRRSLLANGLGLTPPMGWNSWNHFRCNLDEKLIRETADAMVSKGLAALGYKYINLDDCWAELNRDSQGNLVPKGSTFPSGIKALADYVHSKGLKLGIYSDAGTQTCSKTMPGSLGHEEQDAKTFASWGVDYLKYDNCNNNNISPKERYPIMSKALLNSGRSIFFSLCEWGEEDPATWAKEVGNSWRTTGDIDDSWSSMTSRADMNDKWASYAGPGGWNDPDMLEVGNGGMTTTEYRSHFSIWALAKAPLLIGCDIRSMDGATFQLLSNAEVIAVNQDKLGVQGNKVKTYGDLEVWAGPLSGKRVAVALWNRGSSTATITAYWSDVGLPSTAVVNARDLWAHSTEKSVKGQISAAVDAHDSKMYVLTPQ

Turning to `O=P1(N(CCCl)CCCl)NCCCO1` (configuration not stated), the result in [1], in assay [2], in assay [3], in assay [6], in [7] and in assay [10] was inactive. The molecule was called inactive in assay [11]. For the same molecule, the Potency result in assay [4], in assay [5], in [9], in assay [12], in [13] and in [14] was “inactive” each time. For the same molecule, the Potency result in assay [15], in assay [16], in assay [17] and in assay [18] was “inactive” in each case. In addition, the activity change, negative = inhibition in [8] (at 57.5 µM (top of the series)) is 0.148% (inactive). Besides, the max response in [8] (setting [21]) is -27.9%; in assay [8] (setting [22]), -28.7%.

With `COc1cc(-c2ccc(=O)[nH]n2)ccc1OC(F)F`, the outcome in [7] was inactive. Further, the activity change, negative = inhibition in assay [8] (at 25.7 µM (top of the series)) was -2.55% (inactive). Moreover, the max response in assay [8] (setting [21]) is -17.6%; in [8] (setting [22]), -17.5%.

Consider `Cc1ncsc1CCCl`, for which the activity change, negative = inhibition in assay [8] (at 57.5 µM (top of the series)) is 4.7% (inactive). Besides, the max response in assay [8] (setting [21]) amounted to 0.112%; in assay [8] (setting [22]), 4.95%.

For the molecule `CCCCC/C=C\C/C=C\C/C=C\C/C=C\CCCC(=O)NCC(=O)O`, the call in [3], in assay [6], in assay [7], in assay [19] and in [10] was inactive. For the same molecule, the activity change, negative = inhibition in [8] (at 57.5 µM (top of the series)) was -0.69% (inactive). For the same molecule, the max response in assay [8] (setting [21]) came out at 64.5%; in [8] (setting [22]) it was 63.6%. For the same molecule, the Potency is 28.2 µM (active) in assay [9], 14.1 µM (active) in assay [12], 14.1 µM (active) in [13] and 14.1 µM (active) in [18]. For the same molecule, the Potency entry in assay [16] is “inactive”.

Regarding `CN1C(=O)CCS(=O)(=O)C1c1ccc(Cl)cc1` (configuration not stated), the activity change, negative = inhibition in assay [8] (at 57.5 µM (top of the series)) was 6.74% (inactive) and -0.559% (inactive). The max response was 18.4% and 40.6% in assay [8] (setting [21]); 26.5% and 41.1% in assay [8] (setting [22]). Besides, the molecule was called inactive in [10] and in assay [11]. Besides, the Potency result in [12], in assay [13], in assay [14], in [15], in [16] and in assay [18] was “inactive” each time.

On to `C=C(C)[C@H]1CN[C@H](C(=O)O)[C@H]1CC(=O)O`, for which the activity change, negative = inhibition in assay [8] (at 57.5 µM (top of the series)) was 0.0201% (inactive). Moreover, the results for the max response in assay [8] (setting [21]) and in [8] (setting [22]) were -9.16% and -9.1%, respectively. The Potency entry in assay [9], in assay [12], in [13], in assay [14], in assay [15] and in [16] was “inactive” in each case. Moreover, the Potency entry in assay [17] and in assay [18] was “inactive” throughout. In addition, the molecule was called inactive in [10].

Regarding `CC(C)c1cccc(C(C)C)c1O`, the call in assay [1], in assay [2], in [3], in assay [6], in assay [7] and in assay [19] was inactive. The molecule was classed as inactive in assay [10], in assay [11] and in assay [20]. Besides, the Potency entry in [4], in [5], in [9], in assay [12], in assay [13] and in assay [14] was “inactive” each time. The Potency result in [15], in [16], in assay [17] and in [18] was “inactive” throughout. Further, the activity change, negative = inhibition in assay [8] (at 25.7 µM (top of the series)) is -0.519% (inactive). The max response in [8] (setting [21]) was -4.81%; in assay [8] (setting [22]) it was -3.68%.

For the molecule `COc1cc(OC)c(OC)cc1C=O`, the call in assay [1] and in [2] was inactive. For the same molecule, the Potency entry in [4] and in assay [5] was “inactive” throughout. In addition, the activity change, negative = inhibition in assay [8] (at 57.5 µM (top of the series)) was 10.2% (inactive). The max response was 14.2% in assay [8] (setting [21]) and 28.2% in assay [8] (setting [22]).
